# From PubChem BioAssay
# Records with an inconclusive call do not appear. Activity calls are given as the source filed them.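 The calls were made as follows, unless noted: active = inhibition above 54%, about 3 SD of non-fluorescent compounds; inactive = the rest.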
# Tests used:
# [1] = yeast TOR pathway RPL19A-GFP modulators, primary screen, cell-based, S. cerevisiae, multiplex flow cytometry (AID 1862; in the data active = percent of DMSO control GFP below about 86%;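 also: lower values mimic rapamycin by blocking the RPL19A rise seen in DMSO cells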); details: S. cerevisiae RPL19A-GFP strain, flow cytometry fluorescence, 3 h; at 10 µM; stronger effect = lower value
# [2] = modulators of MEP2-GFP levels in yeast, primary screen, S. cerevisiae, multiplex flow cytometry (AID 1867;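 active = GFP response, as percent of the DMSO control, above the screen-wide mean plus 3 SD, about 139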;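 also: median GFP channel fluorescence of barcode-gated MEP2-GFP cells measured by flow cytometry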); details: S. cerevisiae MEP2-GFP strain, 3 h, at 10 µM, stronger effect = higher value, 100% means same as DMSO wells
# [3] = modulators of CIT2-GFP expression in yeast, primary screen, S. cerevisiae, GFP fusion, multiplex flow cytometry (AID 1870;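 active = percent response above a set limit, the screen-wide mean plus 3 SD, cut at about 130% in these data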;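 also: barcoded CIT2-GFP strain pooled with four other GFP strains with rapamycin as positive control; median GFP fluorescence per well over plate mean of DMSO wells so 100% = DMSO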); details: 3 h, at 10 µM, stronger effect = higher value
# [4] = modulators of LAP4-GFP expression in yeast, primary screen, S. cerevisiae, multiplex flow cytometry (AID 1873;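 active = GFP signal, as percent of the solvent control, above the screen mean plus 3 SD, about 149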); details: 3 h, at 10 µM, stronger effect = higher value
# [5] = modulators of AGP1-GFP expression in yeast TOR pathway, primary screen, cell-based, multiplex flow cytometry, S. cerevisiae (AID 1887;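 active = GFP signal above the screen-wide mean plus 3 SD, that is over about 124.5% of the solvent control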;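 also: AGP1-GFP fusion strain of S. cerevisiae within a five-strain barcoded multiplex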); details: 3 h, at 10 µM, stronger effect = higher value
# [6] = inhibitors of CD8+ T cell-vesicle binding, pilot screen, LFA-1/ICAM-1 modulator project, MLPCN validation set, flow cytometry (AID 2523;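 active = response below a set limit, under 55% cells CD8-positive and vesicle-bound, and CD8 cells' 90th-percentile brightness under 279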;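 as to vesicle binding response: mean PE anti-B7-1 fluorescence of CD8+ cells relative to row control; 100% = QL9-loaded vesicles with DMSO vehicle in the same plate row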); details: 2C mouse CD8+ T cells, at 7 µM, stronger effect = lower value; double positive events: measured here: CD8+/vesicle+ event percentage
# [7] = target: Integrin beta-1 (Homo sapiens) + Integrin alpha-4 (Homo sapiens) (UniProt P13612+P05556); test: inhibition of HUTS-21 binding to VLA-4, pilot screen, VLA-4 allosteric modulator project, U937 cells, HUTS-21 mAb, flow cytometry, validation set (AID 2674;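 active = inhibition above 50%, about 3 SD of the validation set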;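 also: antibody binding induced by the VLA-4 ligand LDV present at three times its Kd; 0% = LDV ligand with antibody and no compound and 100% = antibody without LDV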); details: HUTS-21 LIBS mAb binding, at 6.7 µM, stronger effect = higher value, binding induced by LDV ligand
# Chain of Integrin beta-1 (Homo sapiens) + Integrin alpha-4 (Homo sapiens) (P05556 whole entry, looked up): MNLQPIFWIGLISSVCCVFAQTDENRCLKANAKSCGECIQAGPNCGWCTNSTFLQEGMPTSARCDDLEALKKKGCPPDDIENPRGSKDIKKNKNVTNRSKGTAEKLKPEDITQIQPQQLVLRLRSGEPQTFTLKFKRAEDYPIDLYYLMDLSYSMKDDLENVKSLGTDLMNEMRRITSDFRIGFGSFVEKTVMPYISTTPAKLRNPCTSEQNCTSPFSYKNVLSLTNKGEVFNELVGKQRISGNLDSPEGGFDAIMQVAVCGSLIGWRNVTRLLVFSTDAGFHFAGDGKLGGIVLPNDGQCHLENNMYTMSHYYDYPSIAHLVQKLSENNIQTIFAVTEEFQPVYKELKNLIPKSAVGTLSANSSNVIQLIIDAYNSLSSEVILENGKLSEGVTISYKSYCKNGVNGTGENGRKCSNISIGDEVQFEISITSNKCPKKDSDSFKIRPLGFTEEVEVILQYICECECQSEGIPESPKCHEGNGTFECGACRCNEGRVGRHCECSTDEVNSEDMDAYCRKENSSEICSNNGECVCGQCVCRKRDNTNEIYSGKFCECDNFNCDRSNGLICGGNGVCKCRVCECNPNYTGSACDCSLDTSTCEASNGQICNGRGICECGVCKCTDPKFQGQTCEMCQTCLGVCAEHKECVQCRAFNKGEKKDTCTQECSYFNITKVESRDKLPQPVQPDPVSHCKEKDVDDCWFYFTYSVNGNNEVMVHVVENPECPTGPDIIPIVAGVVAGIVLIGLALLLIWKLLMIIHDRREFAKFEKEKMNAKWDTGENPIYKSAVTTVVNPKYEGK
# Chain of Integrin beta-1 (Homo sapiens) + Integrin alpha-4 (Homo sapiens) (P13612 whole entry, looked up): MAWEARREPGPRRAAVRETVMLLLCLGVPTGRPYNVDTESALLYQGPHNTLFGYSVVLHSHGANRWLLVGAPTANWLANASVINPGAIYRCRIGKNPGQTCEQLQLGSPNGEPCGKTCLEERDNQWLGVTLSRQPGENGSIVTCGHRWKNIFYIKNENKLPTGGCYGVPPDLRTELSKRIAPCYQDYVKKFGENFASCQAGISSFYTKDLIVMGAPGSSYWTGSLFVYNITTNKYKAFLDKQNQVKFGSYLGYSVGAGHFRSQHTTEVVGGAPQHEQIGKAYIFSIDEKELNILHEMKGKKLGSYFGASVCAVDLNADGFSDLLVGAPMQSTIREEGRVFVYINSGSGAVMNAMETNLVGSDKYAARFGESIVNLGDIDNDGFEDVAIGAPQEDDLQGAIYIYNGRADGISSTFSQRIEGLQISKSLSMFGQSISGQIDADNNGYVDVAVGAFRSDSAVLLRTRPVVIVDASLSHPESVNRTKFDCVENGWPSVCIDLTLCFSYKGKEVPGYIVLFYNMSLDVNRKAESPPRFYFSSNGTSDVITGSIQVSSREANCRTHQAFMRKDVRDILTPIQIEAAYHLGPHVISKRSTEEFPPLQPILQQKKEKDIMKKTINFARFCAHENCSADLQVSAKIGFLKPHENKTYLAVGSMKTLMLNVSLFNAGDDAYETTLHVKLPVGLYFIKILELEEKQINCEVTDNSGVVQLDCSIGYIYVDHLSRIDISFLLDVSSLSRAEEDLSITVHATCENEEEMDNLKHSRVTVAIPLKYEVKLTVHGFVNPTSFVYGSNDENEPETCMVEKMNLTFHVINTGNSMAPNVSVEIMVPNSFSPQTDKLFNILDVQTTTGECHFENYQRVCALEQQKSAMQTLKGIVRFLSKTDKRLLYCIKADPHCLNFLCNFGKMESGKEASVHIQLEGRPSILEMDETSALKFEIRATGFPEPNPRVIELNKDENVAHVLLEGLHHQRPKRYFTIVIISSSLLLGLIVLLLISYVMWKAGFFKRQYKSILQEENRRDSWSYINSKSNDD
# [8] = superoxide lowering in aged yeast cells, pilot screen, validation compound set (AID 2706;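 active = superoxide response below 65% of plate, a cut near 3 SD across the whole screen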;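 also: yeast exposed to compound for one week at 30 degrees C before staining; 100% = mean of all compound wells on the same plate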); details: S. cerevisiae aging, superoxide DHE fluorescence; at 10 µM; stronger effect = lower value
# [9] = target: Beta-adrenergic receptor kinase 1 (Homo sapiens) (UniProt P25098); test: GRK2 binders displacing RNA aptamer, biochemical, validation, human GRK2, bead flow cytometry (AID 488806;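 active = aptamer binding inhibition above 30%, about 3 SD of noise from non-fluorescent compounds; inactive = inhibition at or below 30%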); details: bead-bound GRK2, FAM-aptamer displacement, at 10 µM, stronger effect = higher value
# Chain of Beta-adrenergic receptor kinase 1 (Homo sapiens) (P25098 whole entry, looked up): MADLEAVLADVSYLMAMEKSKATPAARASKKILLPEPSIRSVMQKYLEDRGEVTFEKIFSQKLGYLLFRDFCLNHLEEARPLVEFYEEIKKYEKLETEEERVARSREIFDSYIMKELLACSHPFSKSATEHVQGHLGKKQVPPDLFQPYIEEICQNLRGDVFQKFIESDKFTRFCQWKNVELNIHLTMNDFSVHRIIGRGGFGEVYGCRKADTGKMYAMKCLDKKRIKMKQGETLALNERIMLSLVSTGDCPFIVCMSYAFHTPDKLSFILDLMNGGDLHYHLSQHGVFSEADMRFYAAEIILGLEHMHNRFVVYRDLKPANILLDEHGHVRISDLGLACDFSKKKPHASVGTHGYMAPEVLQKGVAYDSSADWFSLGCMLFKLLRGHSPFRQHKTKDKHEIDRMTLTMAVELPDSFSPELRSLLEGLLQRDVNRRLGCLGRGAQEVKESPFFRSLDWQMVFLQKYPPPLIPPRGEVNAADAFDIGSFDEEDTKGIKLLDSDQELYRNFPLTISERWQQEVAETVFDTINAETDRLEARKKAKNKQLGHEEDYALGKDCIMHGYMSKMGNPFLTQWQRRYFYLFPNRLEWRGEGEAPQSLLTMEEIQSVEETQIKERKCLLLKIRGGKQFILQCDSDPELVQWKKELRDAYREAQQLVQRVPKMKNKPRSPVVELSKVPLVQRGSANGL
# [10] = target: Beta-2 adrenergic receptor (Homo sapiens) (UniProt P07550); test: beta2AR agonists driving receptor internalization, pilot screen, cell-based, FAP fluorogen, flow cytometry, validation set (AID 504459;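 active = percent response above 42, roughly 3 SD of non-fluorescent test compounds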;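 also: agonist-driven loss of surface beta2AR via internalization measured by FAP dye flow cytometry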); details: Am2.2-beta2AR cells, FAP surface receptor flow cytometry; at 10 µM; stronger effect = higher value
# Chain of Beta-2 adrenergic receptor (Homo sapiens) (P07550 whole entry, looked up, the tested form may be a part): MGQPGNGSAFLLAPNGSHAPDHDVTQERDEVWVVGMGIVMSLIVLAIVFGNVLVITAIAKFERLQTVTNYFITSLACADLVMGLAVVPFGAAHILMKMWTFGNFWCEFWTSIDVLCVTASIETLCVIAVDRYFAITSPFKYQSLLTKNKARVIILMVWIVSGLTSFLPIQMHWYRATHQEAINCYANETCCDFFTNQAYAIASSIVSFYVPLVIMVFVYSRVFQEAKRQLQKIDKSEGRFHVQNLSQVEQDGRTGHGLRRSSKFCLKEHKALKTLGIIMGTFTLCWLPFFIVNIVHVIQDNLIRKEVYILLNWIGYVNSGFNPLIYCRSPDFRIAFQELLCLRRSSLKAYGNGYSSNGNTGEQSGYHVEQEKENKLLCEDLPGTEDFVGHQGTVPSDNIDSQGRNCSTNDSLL
# [11] = target: AP-2 complex subunit beta (Homo sapiens) (UniProt P63010); test: inhibitors of arrestin peptide binding to AP2, pilot screen, biochemical, validation set, GST-AP2 beads, flow cytometry (AID 504541); details: FITC arrestin peptide, at 10 µM, stronger effect = higher value, AP2 beta2 appendage fragment, R879A mutant;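 also: AP2 carries R879A mutation and is captured from E. coli lysate; bead-bound FITC arrestin peptide fluorescence measuring arrestin peptide binding to AP2; 0% = DMSO wells and 100% = excess unlabeled arrestin peptide control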
# Chain of AP-2 complex subunit beta (Homo sapiens) (P63010 whole entry, looked up, the tested form may be a part, one chain of several): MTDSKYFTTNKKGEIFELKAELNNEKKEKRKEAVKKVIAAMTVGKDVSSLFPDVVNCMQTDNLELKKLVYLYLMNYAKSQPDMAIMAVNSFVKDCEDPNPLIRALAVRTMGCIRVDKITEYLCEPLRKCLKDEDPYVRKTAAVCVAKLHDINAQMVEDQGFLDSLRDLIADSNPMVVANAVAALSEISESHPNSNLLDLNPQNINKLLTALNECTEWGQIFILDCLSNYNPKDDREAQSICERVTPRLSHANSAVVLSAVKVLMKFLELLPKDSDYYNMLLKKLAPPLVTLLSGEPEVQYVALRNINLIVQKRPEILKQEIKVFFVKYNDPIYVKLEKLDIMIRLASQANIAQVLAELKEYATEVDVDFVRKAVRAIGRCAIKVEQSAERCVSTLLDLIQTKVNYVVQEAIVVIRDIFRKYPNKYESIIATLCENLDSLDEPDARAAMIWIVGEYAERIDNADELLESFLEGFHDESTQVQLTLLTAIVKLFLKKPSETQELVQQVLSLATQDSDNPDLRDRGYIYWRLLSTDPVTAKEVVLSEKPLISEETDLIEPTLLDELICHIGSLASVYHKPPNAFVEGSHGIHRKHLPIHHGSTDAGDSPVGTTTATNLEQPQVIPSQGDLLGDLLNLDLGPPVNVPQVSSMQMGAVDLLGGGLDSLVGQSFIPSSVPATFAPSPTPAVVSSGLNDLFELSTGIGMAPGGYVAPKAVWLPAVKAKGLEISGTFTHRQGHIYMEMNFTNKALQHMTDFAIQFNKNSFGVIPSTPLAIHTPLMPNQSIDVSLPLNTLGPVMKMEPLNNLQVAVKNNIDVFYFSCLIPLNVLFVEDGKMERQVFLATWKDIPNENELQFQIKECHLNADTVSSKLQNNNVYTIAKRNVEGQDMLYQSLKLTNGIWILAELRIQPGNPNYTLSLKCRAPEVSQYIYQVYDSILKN
# [12] = yeast V-ATPase proton transport modulators, S. cerevisiae, pHLuorin, HTS validation (AID 504600; in the data active = response above about 15%;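 also: plate controls were DMSO for no effect and reference compound for full effect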); details: S. cerevisiae pHLuorin cytosolic pH, at 10 µM, stronger effect = higher value
# [13] = tested on: anti-desmoglein-3 scFv antibody binding to human DSG3; test: inhibitors of anti-DSG3 scFv binding to DSG3, pilot screen, biochemical, validation compound set, bead-based, flow cytometry (AID 588368;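 active = binding below the plate cutoff, the plate median minus 3 SD, with a reading above zero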;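 also: signal is the median channel fluorescence of bead-bound GFP antibody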); details: Protein G beads, DSG3-Fc, scFv-GFP binding, at 10 µM, stronger effect = lower value
# [14] = inhibitors of fungal efflux pumps CDR1, CDR2, MDR1, pilot screen, validation compound set, multiplex, phenotypic (AID 588506;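 active = efflux inhibition above 0.42, the validation set average plus 4 SD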;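 also: Nile Red retained in cells so higher fluorescence means more efflux inhibition; 0 = negative control wells and 1 = enniatin B 25 µM full block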); details: S. cerevisiae pump-expressing triplex, Nile Red efflux flow cytometry; at 10 µM; stronger effect = higher value; the pumps come from Candida albicans
# [15] = target: ATP-binding cassette sub-family B member 6 (Homo sapiens) (UniProt Q9NP58); test: ABCB6 transporter inhibitors, pilot screen, K562-ABCB6 cells, flow cytometry, validation set (AID 588550;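 active = inhibition above the screen-wide mean plus 3 SD, about 51%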;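 also: 0% = DMSO wells and 100% = benzethonium chloride 70 µM positive control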); details: K562-ABCB6 porphyrin accumulation, 1 h, at 10 µM, stronger effect = higher value
# Chain of ATP-binding cassette sub-family B member 6 (Homo sapiens) (Q9NP58 whole entry, looked up): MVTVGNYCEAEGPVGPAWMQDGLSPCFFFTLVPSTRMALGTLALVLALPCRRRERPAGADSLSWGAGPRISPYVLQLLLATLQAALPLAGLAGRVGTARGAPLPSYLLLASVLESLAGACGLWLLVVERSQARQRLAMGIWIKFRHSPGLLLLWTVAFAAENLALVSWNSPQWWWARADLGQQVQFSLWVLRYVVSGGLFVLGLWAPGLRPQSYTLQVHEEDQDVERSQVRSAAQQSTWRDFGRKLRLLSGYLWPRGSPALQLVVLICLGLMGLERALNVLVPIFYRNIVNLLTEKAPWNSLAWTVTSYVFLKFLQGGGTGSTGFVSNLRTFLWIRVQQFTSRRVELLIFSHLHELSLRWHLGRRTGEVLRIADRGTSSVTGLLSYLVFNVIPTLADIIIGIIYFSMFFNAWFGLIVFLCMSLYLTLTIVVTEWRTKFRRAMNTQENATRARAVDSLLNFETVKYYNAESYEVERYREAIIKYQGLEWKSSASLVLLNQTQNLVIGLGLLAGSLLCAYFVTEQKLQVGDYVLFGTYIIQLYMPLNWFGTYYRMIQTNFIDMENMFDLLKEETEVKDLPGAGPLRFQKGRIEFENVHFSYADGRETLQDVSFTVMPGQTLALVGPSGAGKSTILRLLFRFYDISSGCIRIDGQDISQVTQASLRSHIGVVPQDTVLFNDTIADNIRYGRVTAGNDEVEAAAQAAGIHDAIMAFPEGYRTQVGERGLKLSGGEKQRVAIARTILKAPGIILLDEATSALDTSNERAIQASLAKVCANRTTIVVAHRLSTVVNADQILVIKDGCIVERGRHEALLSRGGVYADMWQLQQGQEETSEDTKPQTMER
# [16] = promoters of myeloid differentiation in arrested cells, primary screen, cell-based, GFP/MAC1 double positive, flow cytometry, validation set (AID 588685;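 active = differentiation response of at least 50%, scaled between solvent and reference control, from cells with both markers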;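 also: compound exposure lasts four days before antibody staining and flow analysis; 0% = DMSO wells and 100% = 5 µM fulvestrant positive control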); details: ER-HoxA9 marrow cells, stronger effect = higher value, normalized: vehicle 0, fulvestrant 100
SMILES,percent of DMSO control GFP [1],GFP response vs DMSO [2],percent response of DMSO control [3],GFP response vs DMSO [4],"GFP response, % of DMSO [5]",double positive events [6],vesicle binding response [6],inhibition [7],superoxide response (% of plate) [8],aptamer binding inhibition [9],response [10],inhibition [11],response [12],binding (% of control) [13],efflux inhibition (fraction of control) [14],inhibition [15],differentiation response [16]
O=C(O)C1Cc2ccccc2CN1S(=O)(=O)c1ccccc1 (stereo not drawn),98.8% (inactive),104% (inactive),92.9% (inactive),118% (inactive),96.8% (inactive),60.9%,186% (inactive),-12.7% (inactive),107% (inactive),4% (inactive),-23.4% (inactive),1.65% (inactive),1.38% (inactive),104% (inactive),-0.17 (inactive),9% (inactive),2.4% (inactive)
CC1CCc2cc(F)cc3c(=O)c(C(=O)O)cn1c23 (stereo not drawn),99% (inactive),111% (inactive),95.4% (inactive),101% (inactive),96.5% (inactive),62.3%,204% (inactive),-37.8% (inactive),101% (inactive),0% (inactive),-2.58% (inactive),10.9% (inactive),-2.27% (inactive),94% (inactive),-0.04 (inactive),-15% (inactive),-6.6% (inactive)
CC1(c2ccccc2)CC(C)(C)N2C(=O)C(=O)c3cccc1c32 (stereo not drawn),108% (inactive),97.4% (inactive),99.6% (inactive),81.1% (inactive),95.7% (inactive),60.1%,148% (inactive),-7.25% (inactive),109% (inactive),4% (inactive),20.4% (inactive),0.89% (inactive),3.44% (inactive),98.7% (inactive),0.15 (inactive),5% (inactive),0.8% (inactive)
O=C(/C=C/c1ccccc1)NCC1(c2ccccc2)CCOCC1,101% (inactive),104% (inactive),101% (inactive),117% (inactive),103% (inactive),64.3%,255% (inactive),-18.2% (inactive),99.2% (inactive),-1% (inactive),-8.35% (inactive),63.9% (active),-9.57% (inactive),97% (inactive),-0.21 (inactive),3% (inactive),-15.2% (inactive)
NS(=O)(=O)c1cc2c(cc1Cl)NCNS2(=O)=O,99.7% (inactive),102% (inactive),95.7% (inactive),132% (inactive),123% (inactive),62.4%,245% (inactive),-4.52% (inactive),89.4% (inactive),-2% (inactive),-19.4% (inactive),-24.8% (inactive),0.56% (inactive),105% (inactive),0 (inactive),2% (inactive),-11.9% (inactive)
CCCCOc1ccc(C(=O)CCN2CCCCC2)cc1,109% (inactive),96.6% (inactive),97.6% (inactive),126% (inactive),78.8% (inactive),58.1%,108% (inactive),-9.13% (inactive),83.9% (inactive),-1% (inactive),26.6% (inactive),-10.4% (inactive),7.43% (inactive),104% (inactive),0.11 (inactive),7% (inactive),4.2% (inactive)
CCc1cc2c(=O)c(-c3nc(C)cs3)c(CCCC(=O)O)oc2cc1O,103% (inactive),108% (inactive),102% (inactive),98% (inactive),100% (inactive),54.4%,39.1% (active),1.62% (inactive),105% (inactive),2% (inactive),-4.49% (inactive),-6.82% (inactive),-0.76% (inactive),114% (inactive),-0.2 (inactive),-3% (inactive),2.2% (inactive)
COc1ccc(CNC(=O)C2CCCN2C)cc1OC (stereo not drawn),98.8% (inactive),99.7% (inactive),101% (inactive),92.6% (inactive),96.7% (inactive),62%,141% (inactive),1.59% (inactive),87.7% (inactive),-2% (inactive),7.42% (inactive),-3.62% (inactive),-0.65% (inactive),104% (inactive),-0.29 (inactive),-5% (inactive),-7.5% (inactive)
Cn1nc(-c2ccc(Cl)cc2)nc2c(=O)n(C)c(=O)nc1-2,74.2% (active),138% (inactive),74.4% (inactive),137% (inactive),76.7% (inactive),62.1%,215% (inactive),-12.2% (inactive),79.2% (inactive),45% (active),17.6% (inactive),-4.09% (inactive),59.4% (active),108% (inactive),0.12 (inactive),-16% (inactive),-4.99% (inactive)
